From PubChem BioAssay
Most compounds without a hit are left out; they make up all but 3.3% or so of the library.
PI5P4K alpha inh: inhibitors of human PI5P4K alpha; AID 652105; 1.2% of 330,000 active; PI5P4Kalpha enzyme, ADP-Glo luminescence, 60 min; active compounds read low; P48426; max response, %; active = max response of -50% or lower; inconclusive = between -30% and -50%; inactive = -30% or higher; also: value at the top dose of about 77 µM; % is scaled to controls: 0 for no effect and ±100 for the full control effect
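qHTS, 1536-well: enzyme/substrate mix, compound by pin tool, 5 microM ATP final; RT 60 min; ADP-Glo reagents 1 (45 min) then 2 (30 min); luminescence.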
D3 antag: blocks the human D3 dopamine receptor | D3R cells, DiscoveRx beta-arrestin luminescence, antagonist mode; active compounds read low | max response, negative = inhibition, % | 2.5% of 360,000 active; in the data active = max response below about -50%; inconclusive = no clear call, values can overlap the other calls; also: % is scaled to controls: 0 for no effect and ±100 for the full control effect
Target sequence (P35462 whole entry, looked up): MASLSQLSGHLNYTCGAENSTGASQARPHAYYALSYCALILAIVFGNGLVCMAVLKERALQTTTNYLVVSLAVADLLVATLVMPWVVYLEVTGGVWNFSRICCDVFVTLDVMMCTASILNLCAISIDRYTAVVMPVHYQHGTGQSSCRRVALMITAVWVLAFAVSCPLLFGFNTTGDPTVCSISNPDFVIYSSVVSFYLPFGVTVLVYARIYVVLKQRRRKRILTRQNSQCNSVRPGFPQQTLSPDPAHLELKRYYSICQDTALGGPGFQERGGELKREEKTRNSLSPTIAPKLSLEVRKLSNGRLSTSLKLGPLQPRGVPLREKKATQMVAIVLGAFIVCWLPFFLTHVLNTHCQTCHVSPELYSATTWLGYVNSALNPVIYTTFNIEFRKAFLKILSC
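Cells expressing the human receptor were seeded at 1500 cells/well, incubated overnight at 37 degrees C in 5% CO2, then exposed to library compounds with dopamine controls for 90 minutes at 37 degrees C before luminescent detection.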
LDHA block: inhibitors of human lactate dehydrogenase A; P00338; purified LDHA, NADH/diaphorase-resazurin fluorescence; active compounds read low; activity change, % (values are at about 110 or 230 µM); 0.15% of 480,000 active; AID 1347041; in the data active = activity change below about -30%; inconclusive = mostly about -25% to -30%;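 also: plate controls were DMSO wells for no effect and wells without enzyme for full effect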
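Human LDH5 (2 nM) was incubated with 0.06 mM NADH and 0.2 mM pyruvate for 5 min at room temperature in Tris pH 7.4. Remaining NADH was coupled through diaphorase/resazurin, and resorufin fluorescence was read at 0 and 20 min.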
D3 ag: agonists of human D3 dopamine receptor; P35462; D3R DiscoveRx beta-arrestin cells, luminescence, 90 min; max activation, %; 0.58% of 410,000 active; in the data active = max activation above about 30%; also: 0% is about no effect
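Agonist-mode cell screen: cells plated at 1500/well and incubated overnight at 37 °C, then exposed to library compounds for 90 min at 37 °C. Detection reagent was added for 30–60 min at room temperature, and luminescence was read.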
PI4K2A block: inhibitors of human PI4K2A; 0.13% of 420,000 active; activity change, negative = inhibition, % at 76.9 µM; purified PI4K2A, ADP-Glo luminescence, 1 h; active compounds read low; in the data active = activity change below about -50%; inconclusive = mostly about -30% to -49%;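 also: -100% = wells without enzyme as full effect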
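In this quantitative HTS, ADP production by PI4K2A was quantified luminescently after 1 h at ambient temperature; 100 microM adenosine served as plate-quality control.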
ADP-Glo counter: ADP-Glo luciferase interference, PI5P4K counter-screen. shares compounds with PI5P4K alpha inh. ADP-Glo detection counter-screen, luciferase luminescence, no enzyme. Potency, µM (series often up to 76.9 µM), for inactives: at the top dose activity change, negative = inhibition, usual class: inhibitors. 1,100 tested, under 10 active; active = well fitted curve in the direction sought with a large enough effect; inconclusive = small, poorly fitted or top-dose-only effect, or another doubt; inactive = no such curve, though single readings can be large or run the other way
An asterisk follows results filed as active; u = inconclusive; x = no result given.

SMILES | PI5P4K alpha inh | D3 antag | LDHA block | D3 ag | PI4K2A block | ADP-Glo counter
CCOc1cc(C(=O)Nc2ccc(NS(C)(=O)=O)cc2)ccc1OC | x | x | 4 | x | x | x
COC(=O)c1sccc1NC(=O)CC1(CC(=O)O)CCCC1 | x | x | -9 | x | x | x
Cc1cccc(C)c1NC(=O)C(c1ccccc1)n1c(=O)c(-c2ccco2)nc2ccccc21 (stereo not given) | -52* | -19 | 1 | -5 | -14 | -4%
Cc1nc(CS(=O)(=O)c2ccccc2)cc(N2CCOCC2)n1 | -57* | -22 | -2 | -6 | -3 | -11%
O=C(O)COc1ccccc1C(Nc1ccccn1)c1cc(Cl)c2cccnc2c1O (stereo not given) | -72* | -17 | 4 | 3 | -14 | -1%
CC1(c2ccccc2)NC(=O)N(NC(=O)c2nn(-c3ccccc3)c(=O)c3ccccc23)C1=O (stereo not given) | x | x | 5 | x | x | x
CCN(CC(=O)Nc1ccc(NC(C)=O)cc1)C(=O)c1cc2c(s1)CCCC2 | -50* | 11 | -1 | 4 | -8 | -6%
N#Cc1ccccc1CNc1ccccc1Cl | x | x | 2 | x | x | x
COc1ccc(N2CC(C(=O)Nc3nc4ccc(S(C)(=O)=O)cc4s3)CC2=O)cc1 (stereo not given) | -53* | -14 | -2 | -3 | -8 | 1%
COCCn1nnnc1C(c1cc2cc(OC)c(OC)cc2[nH]c1=O)N1CCN(c2ccc(O)cc2)CC1 (stereo not given) | -54* | 1 | 30 | 3 | -13 | -4%
Clc1ccc2nc(-c3ccco3)c(Cc3ccsc3)n2c1 | -66* | -53* | 6 | -11 | -29 | -2%
O=S1(=O)CCOC[C@H](Cc2ccccc2)N1Cc1ccc(F)cc1 | 4 | -4 | -1 | 4 | 3 | x
CCCCCCCCN1C(=O)[C@H](CC(=O)NCc2ccc(C)o2)C[C@@]2(C(=O)OC)CC(C)(C)CC=C12 | -51* | 17 | 6 | -2 | -4 | -1%
Cn1c(=O)c2c(nc(CN3CCN(Cc4ccccc4)CC3)n2CCCc2ccccc2)n(C)c1=O | x | x | -9 | x | x | x
CN(C)c1ccc2nc3ccc(=O)cc-3sc2c1 | -73* | -17 | 16 | -6 | -26 | u
O=C(OCC(=O)N1N=C(c2ccc(Cl)cc2)CC1c1ccco1)c1cccnc1 (stereo not given) | -71* | -2 | 2 | -8 | -21 | -1%
O=C(NCCc1ccccc1)C1CCCN(S(=O)(=O)c2cnc[nH]2)C1 (stereo not given) | -4 | -23 | -3 | -1 | -6 | x
O=C(COc1ccc(Br)cc1)Nc1ccc(C(=O)Nc2ccccc2C(=O)O)cc1 | -58* | 18 | -32* | 3 | -5 | 4%
Cc1ccc(-c2cc3c(n2-c2ccc(C(=O)O)cc2)CCCC3=O)cc1 | -78* | 4 | 4 | -10 | -8 | -6%
CC1CCC2(CC1)CCN(CCCOC(=O)Nc1cccc(F)c1)C2=O (stereo not given) | x | x | x | x | -2 | x
Clc1ccc2nc(-c3ccco3)c(Cc3ccccc3)n2c1 | -65* | -4 | 0 | -6 | -27 | 1%
CNc1nc(-c2ccccc2)nnc1C(F)(F)F | 0 | 0 | 2 | 4 | -7 | x
CCc1ccc(NC(=O)CSC2=C(C#N)C(c3ccco3)C3=C(CCCC3=O)N2)cc1 (stereo not given) | -4 | -18 | 3 | 2 | -21 | x
Cc1cc(S(=O)(=O)N(C)C)c(Cl)cc1Cl | x | x | 0 | x | x | x
Cc1sc(-c2ccco2)nc1C(=O)NC(c1ccccc1)c1nccn1C (stereo not given) | x | x | 3 | x | x | x
SMILES | PI5P4K alpha inh | D3 antag | LDHA block | D3 ag | PI4K2A block | ADP-Glo counter
Cc1cc(C)c2c(=O)[nH]c(SC(C)C(=O)Nc3ccc(Cl)cc3F)nc2n1 (stereo not given) | x | x | 1 | x | x | x
Cc1cc(C)c(C#N)c(N2CCN(S(=O)(=O)Cc3ccccc3)CC2)n1 | 1 | -7 | -12 | 2 | 6 | x
NS(=O)(=O)c1ccc2c(c1)C1C=CCC1C(C1CC=CCC1)N2 (stereo not given) | -80* | -12 | 10 | -6 | -13 | -13%
CC(C)NC(=O)N1c2ccccc2Sc2ccccc21 | -60* | -22 | 1 | 2 | -12 | -1%
CN(c1ccc(-c2csc(NC(=O)CCCc3nc4ccccc4c(=O)[nH]3)n2)cc1)S(C)(=O)=O | -56* | 67 | -1 | 1 | 1 | -9%
CCN(CC)S(=O)(=O)c1ccc(N2CCCC2)c(NS(=O)(=O)c2ccc(C)cc2)c1 | x | x | 13 | x | x | x
